The campaign covered roughly 360,000 compounds. About 16,000 (4.4%) were called active. About 9% were inconclusive and are not listed. For the sample, actives were picked, then their nearest neighbours and some compounds at random. Unmarked numbers belong to inactive results. The call rests on the fitted dose curve; in most records, active means well fitted inhibition curve with a large enough effect; inconclusive means small, poorly fitted or top-dose-only effect; inactive means no such curve, though single readings can be large or run the other way.
Molecular target: Bromodomain adjacent to zinc finger domain protein 2B (Homo sapiens) (UniProt Q9UIF8)
Sequence (Q9UIF8 whole entry, looked up, the tested form may be a part): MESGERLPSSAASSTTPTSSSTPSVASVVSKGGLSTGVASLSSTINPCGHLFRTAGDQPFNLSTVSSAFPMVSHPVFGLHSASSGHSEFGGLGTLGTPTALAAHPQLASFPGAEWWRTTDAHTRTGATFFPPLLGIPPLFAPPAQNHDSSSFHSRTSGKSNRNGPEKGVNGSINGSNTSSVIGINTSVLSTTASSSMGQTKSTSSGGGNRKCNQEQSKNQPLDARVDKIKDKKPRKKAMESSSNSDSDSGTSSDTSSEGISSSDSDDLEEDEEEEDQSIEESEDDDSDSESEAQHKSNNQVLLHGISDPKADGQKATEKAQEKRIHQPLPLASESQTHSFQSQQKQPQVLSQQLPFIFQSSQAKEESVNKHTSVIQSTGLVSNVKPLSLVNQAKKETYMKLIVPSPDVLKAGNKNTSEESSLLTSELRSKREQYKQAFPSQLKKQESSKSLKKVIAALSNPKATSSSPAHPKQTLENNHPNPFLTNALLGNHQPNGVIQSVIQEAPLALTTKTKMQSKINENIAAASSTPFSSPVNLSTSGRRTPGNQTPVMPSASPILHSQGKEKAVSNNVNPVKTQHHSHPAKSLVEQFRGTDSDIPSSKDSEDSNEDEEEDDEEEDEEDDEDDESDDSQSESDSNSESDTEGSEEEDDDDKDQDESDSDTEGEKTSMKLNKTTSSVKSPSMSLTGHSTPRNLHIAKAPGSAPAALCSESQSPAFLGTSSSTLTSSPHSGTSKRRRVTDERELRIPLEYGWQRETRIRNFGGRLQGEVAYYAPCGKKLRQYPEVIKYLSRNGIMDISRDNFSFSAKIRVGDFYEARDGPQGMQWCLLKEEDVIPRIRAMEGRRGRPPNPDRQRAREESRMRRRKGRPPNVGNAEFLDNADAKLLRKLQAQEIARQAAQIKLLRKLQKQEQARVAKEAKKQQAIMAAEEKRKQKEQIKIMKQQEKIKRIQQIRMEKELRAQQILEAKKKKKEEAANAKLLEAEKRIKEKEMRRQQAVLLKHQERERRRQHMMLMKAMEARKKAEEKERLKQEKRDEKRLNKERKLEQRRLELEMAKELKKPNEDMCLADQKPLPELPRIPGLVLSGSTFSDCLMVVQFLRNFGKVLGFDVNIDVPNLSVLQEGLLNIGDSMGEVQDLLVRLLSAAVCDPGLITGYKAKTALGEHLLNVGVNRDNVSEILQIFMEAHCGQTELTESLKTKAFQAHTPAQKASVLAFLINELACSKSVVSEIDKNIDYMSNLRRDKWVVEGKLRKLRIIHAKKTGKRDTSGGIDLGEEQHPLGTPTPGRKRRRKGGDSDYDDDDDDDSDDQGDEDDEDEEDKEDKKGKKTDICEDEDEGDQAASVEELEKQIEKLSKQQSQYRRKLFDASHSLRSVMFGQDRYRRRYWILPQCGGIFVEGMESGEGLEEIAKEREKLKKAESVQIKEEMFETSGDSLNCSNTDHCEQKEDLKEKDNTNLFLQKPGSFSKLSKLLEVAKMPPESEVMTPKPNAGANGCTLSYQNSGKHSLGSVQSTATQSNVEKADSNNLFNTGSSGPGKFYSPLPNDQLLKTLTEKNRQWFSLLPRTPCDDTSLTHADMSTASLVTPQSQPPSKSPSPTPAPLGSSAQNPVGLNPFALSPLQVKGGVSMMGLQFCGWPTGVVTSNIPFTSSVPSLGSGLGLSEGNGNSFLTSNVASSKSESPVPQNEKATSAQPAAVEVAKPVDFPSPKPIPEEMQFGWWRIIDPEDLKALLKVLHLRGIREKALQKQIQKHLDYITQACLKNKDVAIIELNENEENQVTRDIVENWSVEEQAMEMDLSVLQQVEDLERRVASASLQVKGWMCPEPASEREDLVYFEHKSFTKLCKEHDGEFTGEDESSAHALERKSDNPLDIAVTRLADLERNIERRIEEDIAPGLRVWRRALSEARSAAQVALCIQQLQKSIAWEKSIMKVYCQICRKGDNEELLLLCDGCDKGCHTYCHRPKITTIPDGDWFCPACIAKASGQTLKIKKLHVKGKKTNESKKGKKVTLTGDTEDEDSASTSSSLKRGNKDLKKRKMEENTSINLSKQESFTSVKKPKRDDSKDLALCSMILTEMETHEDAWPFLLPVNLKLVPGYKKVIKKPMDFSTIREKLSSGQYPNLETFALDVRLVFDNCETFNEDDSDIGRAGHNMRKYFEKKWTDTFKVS
Test: qHTS Assay for Inhibitors of BAZ2B; further: nearly all actives have a fitted effect of over 60% in size
Details: AlphaScreen BAZ2B-H3K14Ac peptide displacement; series mostly up to 114 µM; activity change, negative = inhibition: at the top concentration
How it was run: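 AlphaScreen displacement of biotin-H3(5-23)K14Ac peptide (50 nM final) from BAZ2B (50 nM final) in PBS pH 7.4, 0.01% Tween-20; complex preformed 30 min RT, then compounds (top 110 uM) 30 min RT, beads 20 min dark.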
On the % scale 0 is the no-effect control and ±100 the full control effect; potency means the concentration at half of the fitted maximal effect.

| Compound | activity change, negative = inhibition | Potency |
| --- | --- | --- |
| CCc1nnc(SCc2c(F)cccc2Cl)c2cc3sccc3n12 | -6.2% |  |
| Cc1ccc(CSCC(=O)N(C)CC(=O)Nc2ccc(C)cc2)cc1 | 1.11% |  |
| COc1ccc2c(c1)c(N1CCCC1=O)c(C(=O)Nc1ccc(OC)c(Cl)c1)n2C | -34.8% |  |
| O=C(CCn1c(=O)c2ccccc2n(Cc2ccc(Cl)cc2)c1=O)NCc1ccc2c(c1)OCO2 | 2.09% |  |
| COc1ccc(C)cc1Nc1nc(-c2c(C)[nH]c3ccccc23)cs1 |  | 50.1 µM (active) |
| CC(C)(C)Nc1nc(-c2ccccn2)nc2ccccc12 |  | 50.1 µM (active) |
| CCn1nc(C(=O)Nc2ccc(N3CCOCC3)cc2)c2ccccc2c1=O | -3.8% |  |
| COc1cccc(C(=O)NC2=NC(c3ccc(N(C)C)cc3)CC(=O)N2)c1 (stereo unspecified) | -14.6% |  |
| COc1ccc(-n2c(=O)c3sc4ccccc4c3n(CC(=O)Nc3cccc(C)c3)c2=O)cc1 | -6.4% |  |
| Nc1ccc2nc3c(=O)[nH]c(=S)[nH]c3nc2c1 |  | 31.6 µM (active) |
| COc1ccc(CNC(=O)CSc2nc3ccccc3nc2Cc2ccccc2)cc1 | 3.24% |  |
| CCN(CC)c1ccc(NS(=O)(=O)c2cc(-c3cc(C)no3)ccc2C)c(C)c1 |  | 11.2 µM (active) |
| CCOC(=O)c1c(C)[nH]c(C)c1S(=O)(=O)N(C)CC(=O)N1CCN(c2ccccc2)CC1 | -19.6% |  |
| COc1cc(CN2CCC(C(N)=O)CC2)ccc1OCc1ccccc1 | -14.9% |  |
| N#Cc1c(NC(=O)CSc2nc3ccccc3c(=O)n2Cc2ccco2)sc2c1CCCC2 | -4.51% |  |
| O=C(CN1C(=O)COc2ccccc21)Nc1ccc(F)cc1 |  | 28.2 µM (active) |
| COc1cccc(CC(=O)Nc2ccc(-c3csc(C)n3)cc2)c1 | -13.6% |  |
| CCN(CC)CCNC(=O)c1cc2c(=O)oc3ccc(C)cc3c2s1 | -4.73% |  |
| c1ccc(-c2cc(-c3nnc4sc(-c5ccccn5)nn34)[nH]n2)cc1 | -21.7% |  |
| Cc1ccc(NC(=O)c2cc3ccccc3o2)cc1 | -1.9% |  |
| COc1ccc(Cl)cc1NC(=O)c1sc2nc3c(cc2c1N)CN(C)CC3 | -14.9% |  |
| Cc1cc(C(=O)NNC(=O)c2ccccc2O)c(C)o1 | -5.59% |  |
| CC(=O)c1ccc(N2CCN(C(=O)CCc3ccccc3)CC2)cc1 | 8.19% [at 0.457 µM] |  |

| Compound | activity change, negative = inhibition | Potency |
| --- | --- | --- |
| CCCn1c(=N)n(CC(O)COc2ccccc2OC)c2ccccc21 (stereo unspecified) | -4.1% |  |
| C/C(=N\NC(N)=S)c1ccncc1 |  | 50.1 µM (active) |
| Cc1ccc(C)c(OCC(=O)Nc2sc3c(c2C#N)CCCC3)c1C | 6.56% |  |
| CC(C)NC(=O)C1CCC(Cn2c(=O)c3sccc3n(Cc3ccc(F)cc3)c2=O)CC1 (stereo unspecified) | -5.59% |  |
| CCc1ccc(NC(=O)c2sc3nc4c(cc3c2N)CN(CC)CC4)cc1 |  | 35.5 µM (active) |
| COc1ccc(NC(=O)CSc2nnc(-c3cccs3)n2Cc2ccco2)cc1OC | -1% |  |
| Cc1cccc(C)c1Nc1c(-c2ccccc2O)nc2ncccn12 | -2.78% |  |
| CN(C)c1ccc(C(CNS(=O)(=O)c2cc(F)ccc2F)N2CCOCC2)cc1 (stereo unspecified) | -25.9% |  |
| CCN1CCN(CCCCOc2ccccc2F)CC1 |  | 50.1 µM (active) |
| CC(=O)Nc1cc(C(=O)NCc2ccc(F)cc2Cl)ccc1Sc1ccc(Cl)cc1 | -4.28% |  |
| S=C(NCCc1ccccc1)Nc1ccccc1 | -12.7% |  |
| CCOC(=O)c1oc2ccc(S(=O)(=O)n3nc(-c4ccccc4OC)cc3N)cc2c1C | -16% |  |
| COc1ccc(CCNS(=O)(=O)c2cc(-c3cc(C)no3)ccc2C)cc1OC | -3.59% |  |
| Cc1ccc(C)c(Cn2c(CCCNC(=O)C3CCCCC3)nc3ccccc32)c1 | -25.4% |  |
| C=CCn1c2ccccc2c2nnc(SCc3[nH]c(=O)[nH]c3C(=O)CCCCC(=O)OCC)nc21 |  | 79.4 µM (active) |
| Cc1ccc(C)c(Cn2c(=O)n(CCC(=O)NCc3ccc4c(c3)OCO4)c(=O)c3sccc32)c1 | 1.86% |  |
| CC(=C1C(=O)c2ccccc2C1=O)N1CCN(c2ccccn2)CC1 | -6.35% |  |
| COc1ccc(NC(=O)[C@H](NC(=O)[C@@H]2Cc3ccccc3CN2)c2ccccc2)cc1 | -11.2% |  |
| CCOC(=O)C1=C(c2ccc(OC)cc2)C(=O)c2ccccc2C1=O |  | 20 µM (active) |
| Cc1cc(C(=O)N/N=C/c2ccc(O)c([N+](=O)[O-])c2)c(C)n1-c1ccc(F)cc1 |  | 50.1 µM (active) |
| COc1ccc(OCCn2cc(C(=O)C3CCCCC3)c3ccccc32)cc1 | 15.3% [at 57.1 µM] |  |
| Cc1ccccc1Nc1nc(-c2cccnc2)cs1 |  | 39.8 µM (active) |
| COc1ccc(OCCn2ccnc2C)cc1 |  | 56.2 µM (active) |

| Compound | activity change, negative = inhibition | Potency |
| --- | --- | --- |
| O=C(Cn1nc(Cc2cccnc2)c2ccccc2c1=O)N1CCN(c2ccccc2F)CC1 | -14% |  |
| CC(O)CNCCOc1cccc(Oc2ccccc2)c1 (stereo unspecified) |  | 50.1 µM (active) |
| COc1ccc(NC(=O)CSc2nc3ccccc3c(=O)n2C)cc1 | 12.4% |  |
| CCOC(=O)c1ccc(CSc2nnc3cc(C)c4ccccc4n23)cc1 | -15.6% |  |
| Cc1nc2nc(SCC(=O)N(Cc3ccccc3)C(C)C)nn2c(C)c1Cc1ccccc1Cl | -18.1% |  |
| COc1ccc(NC(=O)c2cnc(NS(=O)(=O)c3ccccc3)nc2)cc1 | 1.25% |  |
| CCN(C(=O)CN1C(=O)/C(=C/c2ccc(F)cc2)SC1=S)C1CCS(=O)(=O)C1 (stereo unspecified) | -37.8% |  |
| Cc1cccc(CNC(=O)c2cnc3sc(N4CCCCC4)nn3c2=O)c1 | 11.1% |  |
| CCOC(=O)c1cc(-c2ccccc2)n(-c2cccc(C(=O)Nc3cc(OC)cc(OC)c3)c2)c1C | -27.3% |  |
| N/C(=N\OC(=O)c1ccc([N+](=O)[O-])cc1)c1ccccn1 | -10.2% |  |
| O=C(Cn1c(=O)n(Cc2ccccc2)c(=O)c2sc3ccccc3c21)Nc1ccccc1F | 2.08% |  |
| O=S1(=O)CCN(Cc2ccccc2Cl)CC1 | 8.6% |  |
| CCn1c(SCC(=O)c2ccc3ccccc3c2)nnc1-c1cccs1 | -3.48% |  |
| Cc1ccc(S(=O)(=O)n2nc(-c3ccc(Cl)cc3)nc2NCc2ccccc2)cc1 | 3.65% |  |
| CCC(=O)OCCNc1nc(-c2ccccc2)nc2ccccc12 | 3.03% |  |
| Cc1ccc(-c2cn3c(n2)sc2cc(C(=O)NCCCc4ccccc4)ccc23)cc1 | -0.904% |  |
| CC(CCCc1ccccc1)NC(=O)c1nn(-c2ccc(Cl)cc2)nc1CO (stereo unspecified) | 19.6% |  |
| COc1ccccc1CNc1nccn(-c2ccc(F)cc2)c1=O | -18.1% |  |
| CCOC(=O)c1ccc(NC(=O)c2nc[nH]c2C(=O)NCc2ccccc2)cc1 | 3.08% |  |
| CC(=O)NC(Cc1c[nH]c2ccccc12)C(=O)NCCc1ccccc1 (stereo unspecified) | -4.32% |  |
| CC(=O)c1cccc(NC(=O)c2nc(-c3ccccc3)n(-c3cccc(C)c3)n2)c1 | -9.48% |  |
| CCOC(=O)CCc1c(C)c2ccc(OCc3nn[nH]n3)c(C)c2oc1=O | -1.46% |  |
| Cc1ccc2nc(COc3ccccc3NC(=O)Nc3ccc(F)c(Cl)c3)cc(=O)n2c1 | 0.153% |  |

| Compound | activity change, negative = inhibition | Potency |
| --- | --- | --- |
| COc1ccccc1OCC(O)CN1CCOCC1 (stereo unspecified) | -19.8% |  |
| COc1cc(C(=O)N(Cc2ccc(N(C)C)cc2)C2CCS(=O)(=O)C2)cc(OC)c1OC (stereo unspecified) | -22.1% |  |
| Cc1ccc(CCNC(=O)C2CCN(c3nnc(-n4cccc4CNc4ccc(C)cc4)s3)CC2)cc1 | -8.92% |  |
| CC(=O)NCC(=O)N1CCCC(C(=O)c2ccc3c4c(cccc24)CC3)C1 (stereo unspecified) | -9.91% |  |
| COc1ccc(NCc2nnc(SCc3ccccc3)n2-c2ccc(OC)cc2)cc1 |  | 50.1 µM (active) |
| CCOC(=O)C1=C(C)NC(SC)=NC1c1ccccc1 (stereo unspecified) | 2.29% |  |
| O=C(CN1C(=O)COc2ccc(S(=O)(=O)N3CCOCC3)cc21)N1CCN(c2cccc(Cl)c2)CC1 | -21.7% |  |
| Nc1scc[n+]1Cc1cccc2cccnc12 | -24.8% |  |
| O=C(c1ccc2ccccc2n1)N1CCN(c2ccccc2Cl)CC1 |  | 50.1 µM (active) |
| CCN(CC(=O)Nc1cc(Cl)ccc1C)C(=O)CSCc1ccc(C)cc1 | 7.16% |  |
| O=C(O)CCC(=O)NCc1ccc2[nH]c3c(c2c1)CCCC3 | -1.26% |  |
| CCC(=O)N1CCc2cc(Br)cc(S(=O)(=O)CCC(=O)N3CCN(c4ccc(F)cc4)CC3)c21 | 3.17% |  |
| Cc1ccc(NC(=O)CCN2C(=O)c3ccccc3C2=O)cc1C | -0.264% |  |
| O=C(CN1CCN(c2ccc(F)cc2)CC1)Nc1ccccc1 | 6.8% |  |
| O=C(CCCl)Nc1ccc(S(=O)(=O)NCc2ccco2)cc1 | -31% |  |
| O=[N+]([O-])c1ccc(Oc2ccc(F)cc2Br)c2ccncc12 |  | 31.6 µM (active) |
| CCOc1ccc(C2CC(=O)c3c([nH]c(C(=O)OCc4ccccc4)c3C)C2)cc1 (stereo unspecified) | -5.29% |  |
| CN(C(=O)CN1C(=O)/C(=C/c2ccc(Cl)cc2)SC1=S)C1CCS(=O)(=O)C1 (stereo unspecified) | -16.7% |  |
| CCc1ccc(NC(=O)CN2C(=O)CCSc3ccc(S(=O)(=O)N4CCCC4)cc32)cc1 | -4.59% |  |
| CCOc1ccc(C2C(C#N)=C(N)N(N(C)C)C3=C2C(=O)CCC3)cc1 (stereo unspecified) | -12.8% |  |
| Cc1cc(C)cc(NC(=O)CSc2oc(-c3ccccc3)nc2S(=O)(=O)c2ccc(Cl)cc2)c1 | -13% |  |
| O=c1[nH]n2c(=O)c3c([nH]c2c1N=Nc1ccccc1)CCC3 |  | 39.8 µM (active) |
